# In ChEMBL document CHEMBL3988442, “University of Dundee, Small-Polar-MMV Screening Library” (2021):
# “And” between values parts separate entries of the source, which are not always exact repeats. Equal entries are not always repeated. The whole screen tested about 34,000 compounds, of which about 290 (0.85%) showed an effect of 50% or more. The entries come from a sample that favours strong results as a whole.
# System: Plasmodium falciparum
# Experiment: Plasmodium falciparum sporozoite viability assay
# Format: functional, organism-based
# Design: scale not given: in the data most compounds retested in dose-response had high values
smiles,measurement,setting,value
O=C(O)C(F)(F)F.O=C(O)C(F)(F)F.c1ccc(NCc2cnc3n2CCN(CC2CCOC2)CC3)nc1 (configuration not stated),Percent Effect,,-7.491%
CC(C)(C)n1ncc2c1CCCC2NCc1ccsc1 (configuration not stated),Percent Effect,10 mM as filed; unlikely as a test dose,82.25% and 82.56%
Nc1nc2c(c3c1C(=O)NC3=O)CCC2,Percent Effect,10 mM as filed; unlikely as a test dose,75.96% and 84.59%
COc1cc(CCC(=O)NC(C)C(=O)O)ccc1OCC(F)(F)F (configuration not stated),Percent Effect,,-11.4%
Cc1ccc(Sc2ccc(N3CCCC(C(=O)O)C3)nn2)cc1 (configuration not stated),Percent Effect,10 mM as filed; unlikely as a test dose,24.7% and 21.38%
O=C1[C@H]2CN(C(=O)[C@H]3CCCO3)C[C@H]2CN1CC1CC1,Percent Effect,,2.539%
Cl.Cl.Cn1nc(C2CNCCO2)cc1CCOc1ccc(Cl)cc1 (configuration not stated),Percent Effect,,-1.356%
CCOc1ccc(-c2cc(=O)n3c(n2)CCCCC3)cc1,Percent Effect,,-4.121%
NC(=O)c1cc(C2CCCN(CCOCC3CC3)C2)n[nH]1 (configuration not stated),Percent Effect,,-0.5536%
Cc1nn(C)cc1-c1cncn1CCc1ccc2c(c1)OCCO2.Cl,Percent Effect,10 mM as filed; unlikely as a test dose,35.23% and 54.6% and 46.78%
Cc1cccc(CN2CCn3c(COc4ncccn4)nnc3C2)n1,Percent Effect,,-3.893%
Cc1cnn(CC2CCCN2C(=O)c2ccccc2-n2cccn2)c1 (configuration not stated),Percent Effect,,9.109%
Cc1ncsc1C(=O)NCc1ccnc(OCC(F)(F)F)c1,Percent Effect,,6.389%
Cc1ccc(S(=O)(=O)N2CCN(Cc3ccncc3)CC2)c(Cl)c1,Percent Effect,,-1.432%
c1ccc(-c2noc(CCCN3CCCC3Cn3cncn3)n2)cc1 (configuration not stated),Percent Effect,10 mM as filed; unlikely as a test dose,40.22% and 41.76% and 47.25%
CC(=O)Nc1nc(C(=O)NCc2ccc(N3CCOC(C)C3)nc2)cs1 (configuration not stated),Percent Effect,,13.32%
Cc1cc(C)n(CC2CCCN2CC(=O)NC2CCOCC2)n1 (configuration not stated),Percent Effect,,-10.14%
CC(C)OC(=O)N1CCC(Cc2ccc(C(=O)O)cc2)C1 (configuration not stated),Percent Effect,,5.074%
Cc1cc(C(=O)N2CC[C@H]3C[C@H](c4ccncn4)O[C@@H]3C2)c(C)[nH]1,Percent Effect,,-3.163%
O=C(c1cnccn1)N1CCN(Cc2csc(-c3ccccc3)n2)CC1,Percent Effect,,9.607%
CCn1cc(NC(=O)Nc2ccc3c(c2)OCCO3)cn1,Percent Effect,10 mM as filed; unlikely as a test dose,64.15% and 57.73% and 68.6%
CCn1ncc2c1CCCC2NCc1ccc2c(c1)OCCO2 (configuration not stated),Percent Effect,10 mM as filed; unlikely as a test dose,33.22% and 25.15%
CCn1ncc2c1CCCC2NCc1ccc2c(c1)CCO2 (configuration not stated),Percent Effect,10 mM as filed; unlikely as a test dose,59.7% and 48.65% and 59.52%
CSc1ccc(OCCN2CCNC(=O)CC2)cc1,Percent Effect,,-10.56%
CC(NC(=O)NCCCc1n[nH]c(N)c1C#N)c1ccccc1F (configuration not stated),Percent Effect,,14.69%
CS(=O)(=O)NCc1cc(-c2cc(F)cc(F)c2)nc(N2CCCC2)n1,Percent Effect,,13.63%
CCc1nc(-c2cccc(C(=O)O)c2)no1,Percent Effect,,7.751%
Cc1nc(C)n(CC2CCCN(Cc3ccccc3C#N)C2)n1 (configuration not stated),Percent Effect,,4.939%
Cc1ccc(Nc2nccc(C3CN(C(C)C)C3)n2)nc1,Percent Effect,,10.21%
Cc1cc(C(=O)N2CCC3(C2)CN(c2cccnc2)C(=O)CN3C)[nH]n1.O=C(O)C(F)(F)F.O=C(O)C(F)(F)F (configuration not stated),Percent Effect,,9.444%
O=C(CCCc1nc(-c2ccccc2)no1)N1CCN(CCO)CC1,Percent Effect,,11.73%
CCn1ncc2c1CCCC2NCc1cscn1 (configuration not stated),Percent Effect,10 mM as filed; unlikely as a test dose,-18.21% and -26.49%
CN(Cc1noc(C2CC2)n1)C1CCN(Cc2ccccc2C#N)C1 (configuration not stated),Percent Effect,,5.942%
CC(C)COCc1cncc2c1CCN(C(=O)c1cscn1)C2.O=C(O)C(F)(F)F,Percent Effect,,5.063%
CC(=O)Nc1cc(CCC2CCN(C(=O)c3ccccn3)CC2)ccn1,Percent Effect,10 mM as filed; unlikely as a test dose,2.531% and -14.73% and -5.68%
CC(Nc1nccc(CCC(F)(F)F)n1)c1nc(-c2ccncc2)no1 (configuration not stated),Percent Effect,10 mM as filed; unlikely as a test dose,-11.17% and -18.73%
Cc1nccc(N2CCCC(C)(C(=O)NC3CCCC3)C2)n1 (configuration not stated),Percent Effect,,2.213%
COc1ccc(C(CO)NC(=O)Nc2cccc(C#N)c2)cc1 (configuration not stated),Percent Effect,10 mM as filed; unlikely as a test dose,6.223% and 12.91% and -11.88%
CN1C(=O)CCCC12CCCN(C(=O)c1ccoc1)C2 (configuration not stated),Percent Effect,,8.123%
CCn1c(C2CCN(C(=O)c3cc(CC(C)C)on3)CC2)nn(C)c1=O,Percent Effect,10 mM as filed; unlikely as a test dose,-0.7877% and 5.537%
CN1CCN(C2CCN(c3cnc4ccccc4n3)CC2)C1=O,Percent Effect,10 mM as filed; unlikely as a test dose,71.66% and 96.44% and 85%
COc1ccccc1CN(Cc1nc(CC(C)C)no1)C1CC1,Percent Effect,,-1.432%
O=C(NCc1ccccc1F)N1CCC(C2OCCO2)CC1,Percent Effect,,0.1127%
Cc1nn(C)c(C)c1-c1cnc(C2CCCN(C)C2)cn1 (configuration not stated),Percent Effect,10 mM as filed; unlikely as a test dose,-21.75% and -20.87% and 0.3933%
Cc1cccc2sc(NC(=O)CN3CCC(C)CC3)nc12,Percent Effect,10 mM as filed; unlikely as a test dose,5.902% and -3.165%
COc1cc(CCC(=O)N2CCC(c3cc4ncc(C)nc4[nH]3)C2)on1 (configuration not stated),Percent Effect,,3.144%
Cc1nc(C2CN(C)CCO2)cc(N2CCSCC2)n1 (configuration not stated),Percent Effect,,-0.8223%
CCC(=O)N1CCC2(CC1)CNC(=O)c1cc(C)ccc1O2,Percent Effect,,7.401%
CC(O)CN1CCN(C(=O)CCOc2ccccc2F)CC1 (configuration not stated),Percent Effect,10 mM as filed; unlikely as a test dose,8.088% and -8.879% and -8.774%
Cc1ccc(NC2CCN(C(=O)c3cnn(C(C)(C)C)c3)CC2)nn1,Percent Effect,,-0.1023%
O=C(N[C@@H]1CC[C@@H](N2CCCC2)[C@@H]1O)c1cc2ccccc2[nH]1,Percent Effect,,4.476%
Cc1nc(COc2ccc(OC3CCCCNC3=O)cc2)oc1C (configuration not stated),Percent Effect,10 mM as filed; unlikely as a test dose,96.35% and 88.4%
Cc1ccc(NS(=O)(=O)c2cc3c(c(C(=O)O)c2)OCCO3)cc1F,Percent Effect,,6.057%
CCCn1cc(NC(=O)c2ccc(S(C)(=O)=O)cc2)ccc1=O,Percent Effect,,-6.389%
Cc1cccnc1CNc1cc(N2CCCC2CO)ncn1 (configuration not stated),Percent Effect,,-13.57%
O=C(Nc1cc(-c2ccccc2)on1)N1CCN(CCO)CC1,Percent Effect,10 mM as filed; unlikely as a test dose,64.88% and 38.14%
COc1ccc(Br)c(C(=O)NCC2CC2)c1,Percent Effect,,3.186%
O=C(O)c1cccc(S(=O)(=O)N2CCOc3ccccc32)c1,Percent Effect,,8.824%
CN(Cc1nccn1C)c1ccc(-c2nccn2C)nn1,Percent Effect,10 mM as filed; unlikely as a test dose,-4.7% and -1.79%
CN1CC2(CCCN(Cc3nnc(-c4ccco4)o3)CC2)OC1=O (configuration not stated),Percent Effect,10 mM as filed; unlikely as a test dose,-3.132% and -3.886%
O=C(NCCc1ccccn1)Nc1cc(C(F)(F)F)c[nH]c1=O,Percent Effect,,1.519%
Cn1c(-c2cc3n(n2)CCCN(CC(=O)O)C3)nc2ccccc21,Percent Effect,10 mM as filed; unlikely as a test dose,91.97% and 88.48%
OC1CCN([C@@H]2CCN(c3nc(-c4ccccc4)no3)C[C@H]2O)CC1,Percent Effect,10 mM as filed; unlikely as a test dose,63.55% and 40.94%
CCc1n[nH]c(C(=O)NCCn2ccnc2C)c1C,Percent Effect,10 mM as filed; unlikely as a test dose,-3953% and -3827%
Oc1nnc(-c2ccccc2)c2sc(N3CCCCC3)nc12,Percent Effect,10 mM as filed; unlikely as a test dose,60.86% and 56.27%
Cc1nc(C)c(CNC(=O)N2CCc3ccccc3C2CO)s1 (configuration not stated),Percent Effect,,-12.91%
Cc1ccc(S(=O)(=O)NC(=O)c2c(C)noc2C(C)C)cc1C,Percent Effect,,-15.45%
CC(=O)N1CCOC(c2ccnc(N(C)C)n2)C1 (configuration not stated),Percent Effect,,3.741%
Cc1cc(Cc2cccc(C(F)(F)F)c2)cc(C2CCCNC2)n1 (configuration not stated),Percent Effect,,4.537%
Cc1nccn1C1CCCN(C(=O)Cc2cn3ccccc3n2)C1 (configuration not stated),Percent Effect,,3.916%
CCOCC1CN(C(=O)c2ccncn2)Cc2cnn(CC)c21.O=C(O)C(F)(F)F (configuration not stated),Percent Effect,,-5.589%
Cc1cc(C(=O)N2CCc3nnc(N)cc3C2)c(C)n1-c1cccnc1,Percent Effect,10 mM as filed; unlikely as a test dose,-13.69% and -18.44% and -9.069%
CN(C)CCNC(=O)C1Cc2nc(-c3ccccc3)sc2N1CC1CC1.O=C(O)C(F)(F)F (configuration not stated),Percent Effect,10 mM as filed; unlikely as a test dose,63.41% and 51.04% and 49.77%
Cc1cc(N2CCN(c3ccc(=O)[nH]n3)CC2)nc(-c2ccncc2)n1,Percent Effect,,8.684%
Cn1cc(CCNC(=O)CCc2ccc3c(c2)OCO3)cn1,Percent Effect,,0.08354%
OC(COCc1ccc2c(c1)OCO2)CN1CC(n2cccn2)C1 (configuration not stated),Percent Effect,,13.47%
Cc1nc(C)c(COc2ccc(S(=O)(=O)N(C)C)cc2)s1,Percent Effect,10 mM as filed; unlikely as a test dose,5.36% and 0% and 2.114%
CC(=O)Nc1nc(C(=O)N2CCCCC2Cn2cc(C)cn2)cs1 (configuration not stated),Percent Effect,,-12.14%
Cc1n[nH]c(C2CN(C(=O)c3cc4c(s3)CCC4)CCO2)n1 (configuration not stated),Percent Effect,10 mM as filed; unlikely as a test dose,-3.516% and -12.52% and -10.81%
CNC(=O)CNC(=O)c1ccc(-c2scnc2C)nc1,Percent Effect,,1.458%
Cc1cc(C)c(S(=O)(=O)NCCC(=O)NCc2ccoc2)c(C)c1,Percent Effect,,-16.91%
Cc1noc(NC(=O)c2ccc(OC(F)(F)F)cc2)n1,Percent Effect,,-13.94%
CCOCCCNC(=O)C1(C)CCC(=O)N1Cc1ccccc1F (configuration not stated),Percent Effect,,-5.282%
COc1ccccc1C(=O)Nc1nc2c(s1)CN(S(=O)(=O)C1CC1)CC2,Percent Effect,10 mM as filed; unlikely as a test dose,82.29% and 80.43%
O=C(CC1CC1)N1CCCn2nnc(CNc3ncccn3)c2C1,Percent Effect,,2.773%
COc1cccc(Nc2nc(N3CCCC3)nc3c2CNCC3)c1.Cl,Percent Effect,,4.348%
Cc1ccc(CN2Cc3nccn3CC(Cn3cccn3)C2)s1.O=C(O)C(F)(F)F (configuration not stated),Percent Effect,,14.89%
O=C(O)C(F)(F)F.O=C(O)C(F)(F)F.O=C1CC2(CCN(Cc3cccnc3)C2)CN1c1ccc2c(c1)OCO2 (configuration not stated),Percent Effect,,12.41%
c1ccc2sc(CN3CCCC3c3noc(C4CC4)n3)nc2c1 (configuration not stated),Percent Effect,10 mM as filed; unlikely as a test dose,57.55% and 55.22% and 51.03%
O[C@H]1CN(CCCOc2ccccc2F)CC[C@@]12CCCO2,Percent Effect,,14%
CC(C)c1noc(C(C)Nc2nccc(CCC(F)(F)F)n2)n1 (configuration not stated),Percent Effect,10 mM as filed; unlikely as a test dose,1.671% and -0.3266%
CNCC(=O)N1CCCC(c2ccnc(Nc3cnccn3)n2)C1 (configuration not stated),Percent Effect,,-8.636%
